Measurements as given in PubChem BioAssay (NCATS).
Records with an inconclusive call do not appear. Activity calls are given as the source filed them. Calls come from the whole dose curve; as a rule, active = well fitted curve in the direction sought with a large enough effect; inconclusive = small, poorly fitted or top-dose-only effect, or another doubt; inactive = no such curve, though single readings can be large; an effect the other way counts as inactive or inconclusive.

Key:
[1] = qHTS assay to identify small molecule inhibitors of chordoma cells - UCH-1 (AID 1259355); settings: UCH-1 chordoma viability, CellTiter-Glo, 48 h, combination, with auranofin plus four topoisomerase inhibitors; series mostly up to 46.1 µM; note: % is set by controls: 0 for no effect and ±100 for the full control effect; nearly all actives have a fitted effect of over 55% in size
Method in brief: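 Screening used approved and investigational drugs in 15-point titration against 800 seeded cells per well. A fixed combination of auranofin with camptothecin, doxorubicin, rubitecan and topotecan followed compound addition, and growth was scored by CellTiter-Glo after 48hr.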

[2] = qHTS assay to identify small molecule inhibitors of chordoma cells - UCH-2 (AID 1259356); settings: UCH-2 chordoma viability, CellTiter-Glo ATP luminescence, 48 h; series mostly up to 46.1 µM; note: % is set by controls: 0 for no effect and ±100 for the full control effect
[3] = P-glycoprotein substrates identified in KB-8-5-11 adenocarcinoma cell line, qHTS therapeutic library screen (AID 1346987); settings: KB-8-5-11 (P-gp overexpressing) viability, CellTiter-Glo, 72 h; series mostly up to 44.5 µM; note: % is set by controls: 0 for no effect and ±100 for the full control effect; nearly all actives have a fitted effect of over 65% in size
Method in brief: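 In this qHTS, P-gp-rich KB-8-5-11 cells received library compounds across a concentration range. Viability was quantified by luminescence after 72 h at 37 degree C.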

[4] = qHTS Assay for Identifying Gametocytocidal Compounds (AID 743244);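 note: % is set by controls: 0 for no effect and ±100 for the full control effect; actives lower the fluorescent signal which means gametocytes are killed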; settings: P. falciparum 3D7 stage III-V gametocytes, alamarBlue, 72 h; max response: hits give low values
Method in brief: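 Using 20,000 stage III–V 3D7 gametocytes per well, compounds were incubated 72 h under 37 °C/5% CO2. Viability was then assessed by 24 h alamarBlue reduction, measured fluorometrically at 525/598 nm.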

[5] = qHTS assay for cell viability of HEK293 cells (AID 743288); settings: ATP luminescence (CellTiter-Glo), 18 h; max response: hits give low values; note: % is set by controls: 0 for no effect and ±100 for the full control effect; nearly all actives have a fitted effect of over 50% in size
Method in brief: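 ATP luminescence (CellTiter-Glo) reports metabolically competent cell number after parental HEK293 cells, 2,000/well, were treated with DMSO-dissolved compounds for 18 h at 37 C; reagent incubation 30 min, room temperature.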

[6] = qHTS assay for cell viability of the p53RE-bla HCT-116 cell line (AID 743292); settings: p53RE-bla HCT-116 viability, ATP luminescence, 16 h; series mostly up to 95 µM; note: % is set by controls: 0 for no effect and ±100 for the full control effect; nearly all actives have a fitted effect of over 55% in size
Method in brief: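 HCT-116 p53RE-bla cells seeded 4,000/well; 5 h at 37 C; compound (DMSO) added; 16 h at 37 C; CellTiter-Glo added, 30 min RT; luminescence read.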

[7] = NS1 protein of Zika virus - qHTS assay to identify small molecule inhibitors in human HEK 293 cells (AID 1347053); settings: HEK293 ZIKV MR766 infection, NS1 TR-FRET, 24 h; series mostly up to 46.1 µM;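 note: plate controls were infected untreated cells for no effect and uninfected cells for full effect; nearly all actives have a fitted effect of over 55% in size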
Method in brief: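 In this cell-based screen, HEK 293 cultures received compound for one hour before Zika MR766 at MOI = 0.5. NS1 was quantified 24 hours later by TR-FRET, normalized to virus-free wells and infected wells.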

O=C(O)CCCC/C=C(\c1ccccc1)c1cccnc1
inactive: Potency [1] | Potency [2] | Potency [3]

CC(=O)N[C@@H]([C@@H](O)[C@H](O)[C@H](O)CO)[C@@H](O)CC(=O)C(=O)O
inactive: Potency [1] | Potency [2] | Potency [3]

CN1CCCC(CN2c3ccccc3Sc3ccccc32)C1 (stereo not drawn)
inactive: Potency [1] | Potency [2] | Potency [3]

CC(C)(CO)[C@@H](O)C(=O)NCCC(=O)NCCSSCCNC(=O)CCNC(=O)[C@H](O)C(C)(C)CO
inactive: Potency [1] | Potency [2] | Potency [3]

CCCOC(=O)c1ccccc1O
inactive: Potency [1] | Potency [2] | Potency [3]

CC(=O)[C@@]1(O)CC[C@H]2[C@@H]3C=C(Cl)C4=CC(=O)[C@@H]5C[C@@H]5[C@]4(C)[C@H]3CC[C@@]21C
inactive: Potency [1] | Potency [2] | Potency [3]

O=C1[O][Bi][O]c2ccccc21
inactive: Potency [1] | Potency [2] | Potency [3]

CN[C@H](CC(C)C)C(=O)N[C@H]1C(=O)N[C@@H](CC(N)=O)C(=O)N[C@H]2C(=O)N[C@H]3C(=O)N[C@H](C(=O)N[C@@H](C(=O)O)c4cc(O)cc(O)c4-c4cc3ccc4O)[C@H](O)c3ccc(c(Cl)c3)Oc3cc2cc(c3O[C@@H]2O[C@H](CO)[C@@H](O)[C@H](O)[C@H]2O[C@H]2C[C@](C)(N)C(O)[C@H](C)O2)Oc2ccc(cc2Cl)[C@H]1O (stereo partly drawn)
inactive: Potency [1] | Potency [2] | Potency [3]

O=C(OCc1ccccc1)c1ccc(O)cc1
inactive: max response [4] 1.16% | max response [5] -7.01% | outcome [6] | Potency [1] | Potency [2] | Potency [3] | outcome [7]

CCC(=O)c1ccc2c(c1)N(CCCN1CCN(CCO)CC1)c1ccccc1S2
inactive: Potency [1] | Potency [2] | Potency [3]

O=C1C2CC3CC1CC(O)(C3)C2
inactive: Potency [1] | Potency [2] | Potency [3]

C[N@+]12CCCC[C@@H]1CCC(=C(c1cccs1)c1cccs1)C2
inactive: Potency [1] | Potency [2] | Potency [3]

NC(N)=NCC1COC2(CCCCC2)O1 (stereo not drawn)
inactive: Potency [1] | Potency [2] | Potency [3]

NC(=O)[C@@H]1CCCN1C(=O)[C@H](Cc1cnc[nH]1)NC(=O)[C@@H]1CCC(=O)N1
inactive: max response [4] 7.17% | Potency [1] | Potency [2] | Potency [3]

CNC(=O)C[C@@H](N)C(=O)N[C@@H](C(=O)N[C@@H]1C(=O)N2[C@@H]1SC(C)(C)[C@@H]2C(=O)O)c1ccc(O)cc1
inactive: max response [4] -4.28% | Potency [1] | Potency [2] | Potency [3]

CC(C)[C@@H]1CC[C@@H](C)C[C@H]1OC(=O)c1ccccc1O
inactive: max response [4] 9.93% | Potency [1] | Potency [2] | Potency [3]

O=C1CCC(c2ccccc2)(C2CCN(Cc3ccccc3)CC2)C(=O)N1 (stereo not drawn)
inactive: max response [4] 0.775% | Potency [1] | Potency [2] | Potency [3]

Cc1cc(=O)c(C(=O)N[C@@H](C(=O)N[C@@H]2C(=O)N3C(C(=O)O)=C(CSc4nnnn4C)CS[C@H]23)c2ccc(O)cc2)c[nH]1
inactive: max response [4] -4.61% | Potency [1] | Potency [2] | Potency [3]

Cc1ccccn1
inactive: max response [4] 2.7% | Potency [1] | Potency [2] | Potency [3]

CNC(=O)OCc1cccc(COC(=O)NC)n1
inactive: max response [4] 8.67% | Potency [1] | Potency [2] | Potency [3]

CCCCC/C=C\C/C=C\C/C=C\CCCCC(=O)O
inactive: max response [4] 14.9% | Potency [1] | Potency [2] | Potency [3]

O=C(O)c1ccc(NC2OC[C@@H](O)[C@H](O)[C@H]2O)cc1 (stereo partly drawn)
inactive: max response [4] -2.1% | Potency [1] | Potency [2] | Potency [3]

CCc1ncnc2cc(OC)c(OC)cc12
inactive: max response [4] -4.33% | Potency [1] | Potency [2] | Potency [3]

Cc1ncc(C[n+]2csc(CCOP(=O)(O)O)c2C)c(N)n1
inactive: max response [4] -3.97% | Potency [1] | Potency [2] | Potency [3]

CC(=O)N[C@@H](C=O)[C@@H](O)[C@H](O)[C@H](O)CO
inactive: max response [4] 11.4% | Potency [1] | Potency [2] | Potency [3]

CCCCCCCCCCCC(=O)N(CCO)CCO
inactive: max response [4] 11.9% | Potency [1] | Potency [2] | Potency [3]

CC(C)CN(C[C@@H](O)[C@H](Cc1ccccc1)NC(=O)O[C@@H]1CCOC1)S(=O)(=O)c1ccc(N)cc1
inactive: max response [4] 12.1% | Potency [1] | Potency [2] | Potency [3]

CC[C@H]1NC(=O)[C@@H](NC(=O)c2ncccc2O)[C@@H](C)OC(=O)[C@H](c2ccccc2)NC(=O)[C@@H]2CC(=O)CCN2C(=O)[C@H](Cc2ccccc2)N(C)C(=O)[C@@H]2CCCN2C1=O
inactive: max response [4] 3.22% | Potency [1] | Potency [2] | Potency [3]
